PubChem BioAssay (EPA / NIEHS)
Calls of active or inactive are those of the source. The calls were made as follows: active = hit-call score of the fitted dose curve at least 0.9, where 1 is the maximum; inactive = score below 0.9.

Test: CEETOX_H295R_DOC: CeeTox H295R High-throughput Steroidogenesis Assay for DOC (AID 2283439)
Conditions: actives raise or lower the signal
Experimental: CEETOX_H295R is a cell-based, multiplexed-readout assay that uses H295R, a human adrenal gland cell line, with measurements taken at 48 hours after chemical dosing in a 96-well plate.CEETOX_H295R_DOC is one of 23 assay component(s) measured or calculated from the CEETOX_H295R assay. It is designed to make measurements of hormone induction, a form of inducible reporter, as detected with absorbance signals by HPLC-MS-MS technology.Data from the assay component CEETOX_H295R_DOC was analyzed into 1 assay endpoint. This assay endpoint, CEETOX_H295R_DOC, was analyzed with bidirectional fitting relative to DMSO as the negative control and baseline of activity. Using a type of inducible reporter, gain or loss-of-signal activity using HPLC-MS-MS was used to understand synthesis of 11-Deoxycorticosterone in H295R cell line at 48hr of chemical exposure. To generalize the intended target to other relatable targets, this assay endpoint is annotated to the steroid hormone intended target family, where the subfamily is glucocorticoids.
Cell culture and media preparation procedures were conducted in accordance with OECD Test No. 456 guidelines, with minor modifications. H295R cells (ATCC CRL-2128) were expanded for 5 passages and frozen in batches in liquid nitrogen. Prior to the steroidogenesis assay, H295R cells were thawed and passed at least 4 times. The maximum passage was 10. Cells were maintained in a 1:1 mixture of DMEM/F12 supplemented with 5ml/L ITS+ Premix (BD Bioscience) and 12.5 ml/L Nu-Serum (BD Bioscience). After seeding cells into 96-well plates at 50-60% confluency, cells were allowed to adhere overnight. Prior to chemical testing, culture medium was replaced with 175 uL medium containing 10 uM forskolin to stimulate steroidogenesis for 48 hours. Following prestimulation, forskolin medium was replaced with medium containing test chemical solubilized in DMSO (ensuring a final concentration of 0.1% DMSO). Test chemicals were incubated for 48 hours, then the medium was removed and split into 2 vials containing approximately 75uL each, and stored at -80 C prior to hormone analysis. For steroid quantification, media samples were shipped to OpAns, LLC (Durham, NC) on dry ice, and samples were thawed to room temperature prior to liquid-liquid extraction. Steroid hormones were extracted from media samples using methyl tertbutyl ether (MTBE). An extra derivatization with dansyl chloride was included for estrogen (estrone and estradiol) detection only. Steroid hormones were separated by HPLC, eluted using a reverse phase C18 gradient with electrospray positive ionization, followed by quantification by tandem mass spectrometry (MS/MS). Data were acquired on a MassHunter Workstation Acquisition version B03.01 (Agilent Technologies, Inc.) and processed using MassHunter Quantitative Analysis for QQQ. Accuracy was determined for each hormone analyte from 3 standards to determine upper and lower limits of quantification (ULOQ and LLOQ, respectively) using a 7-point standard curve. Precision and accuracy of the extraction and quantification methods were calculated as the percent relative standard deviation (%RSD) of the spiked standards and percent spiked standard recovered, respectively. […] Test medium was removed following chemical exposure, and cell viability was evaluated in the same wells by MTT. MTT procedures were as follows: after removal of test medium, 500 uL of 0.5 mg/ml of 3-[4,5-dimethylthiazol-2-y]2,5-diphenyltetrazoliumbromide solution was added to the cells. Following a 4-hour incubation at 37 C and 5% CO2 to allow formazan-crystal formation, the MTT solution was removed and blue formazan salt crystals were solubilized using 500uL anhydrous isopropanol with shaking for 20 minutes. Absorbance was read at 570 and 650nm using a Packard Fusion microplate reader. Background correction of absorbance units was used to determine percent change relative to controls. […]
For CCOP(=S)(OCC)SCSP(=S)(OCC)OCC, the AC50 was 1.37 µM (active). For C[C@]12CC[C@H](O)CC1=CC[C@@H]1[C@@H]2CC[C@]2(C)C(=O)CC[C@@H]12, the outcome was “inactive”. For Fc1ccc(C2(Cn3cncn3)OC2c2ccccc2Cl)cc1 (centres undefined), the AC50 was 2.08 µM (active). In the case of Oc1ccc(-c2ccccc2)cc1, the outcome was “inactive”. For O=C(Cc1ccccc1)c1ccccc1, the outcome was “inactive”. For CCCCCCCCC(=O)NCc1ccc(O)c(OC)c1, the outcome was “inactive”. With C=CC(=O)N(C)C the outcome was “inactive”. For C1CCC(NC2CCCCC2)CC1, the outcome was “inactive”. In the case of CC12CC1(C)C(=O)N(c1cc(Cl)cc(Cl)c1)C2=O (centres undefined), the outcome was “inactive”. For Nc1ccc(-c2ccc(N)c(Cl)c2)cc1Cl, the outcome was “inactive”. For CCOP(=S)(OCC)SCCS(=O)(=O)CC, the outcome was “inactive”. With CN(CCCC(=O)c1cccnc1)N=O the outcome was “inactive”. With CCOP(=S)(OCC)Oc1nc(Cl)c(Cl)cc1Cl the outcome was “inactive”. For O=C(Nc1ccc2[nH]ccc2c1)c1cc2cc(F)ccc2n1Cc1cccc(F)c1, the AC50 was 0.522 µM (active).
